Data taken from PubChem BioAssay AID2551 (National Center for Advancing Translational Sciences (NCATS), 2010).
The whole screen tested about 310,000 compounds, of which about 17,000 (5.5%) were called active. About 11% were inconclusive and are not listed. Shown is part of a subset that was picked to be rich in actives. Unmarked numbers belong to inactive results. Calls come from the whole dose curve; as a rule, active = well fitted inhibition curve with a large enough effect; inconclusive = small, poorly fitted or top-dose-only effect, or effect the other way; inactive = no such curve, though single readings can be large or run the other way.

target: Nuclear receptor ROR-gamma (Mus musculus) (UniProt P51450); assay: qHTS for inhibitors of ROR gamma transcriptional activity; conditions: Drosophila S2 Gal4-RORgamma UAS-luciferase reporter, 20 h; series mostly up to 53.6 µM; activity change, negative = inhibition: at the top concentration; note: nearly all actives have a fitted effect of over 60% in size
From the text: NIH Molecular Libraries Probe Production Network [MLPCN] NIH Chemical Genomics Center [NCGC] MLPCN Grant: R03 DA026211-01 Assay Provider: Dan Littman, New York University Assay Overview: The retinoic acid-related orphan receptor (ROR) gamma is a transcription factor that has a central role in the differentiation of Th17 cells, a subset of T helper cells that secrete the inflammatory cytokines IL-17, IL-17F, and IL-22. Th17 cells have been implicated in graft versus host disease, autoimmune disease and asthma. ROR gamma is induced in naive T helper cells in the presence of TGF-beta combined with IL-6, IL-21, or IL-23, and thereafter directs the expression of the Th17 lineage cytokines. To study the mechanism of action of ROR gamma, an insect cell-based assay was screened. This Drosophila Schneider cell line was stably transfected with two vectors: a gene expressing a fusion of the Gal4 DNA binding domain and ROR gamma transactivation domain under the control of the metallothionine promoter and a Photinus luciferase reporter regulated by the Gal4 binding site enhancer, UAS. […] Small molecule inhibitors of ROR gamma activity are detected by a decrease in luciferase reporter activity.
Assay Protocol Summary: For screening, 600 cells in 4 uL/well were dispensed into white solid 1536-well plates (Grenier) using a solenoid-based dispenser. Following transfer of 23 nL compound or DMSO vehicle by a pin tool, the plates were incubated 1 hr at ambient temperature, and 1 uL/well copper sulfate (700 uM final concentration) was added. The plates were centrifuged 15 s at 1000 RPM and incubated 20 hr at ambient temperature. After addition of 1.5 uL Photinus luciferase detection reagent, the plates were incubated 10 min at ambient temperature and then read by an ViewLux (Perkin Elmer) to detect luminescence. Keywords: NIH Roadmap, MLPCN, MLI, MLSMR, qHTS, NCGC, qHTS, nuclear hormone receptor, retinoic acid-related orphan receptor, ROR gamma
% is set by controls: 0 for no effect and ±100 for the full control effect; potency is the fitted concentration of half-maximal effect.

Sequence of Nuclear receptor ROR-gamma (Mus musculus) (P51450 whole entry, looked up, the tested form may be a part): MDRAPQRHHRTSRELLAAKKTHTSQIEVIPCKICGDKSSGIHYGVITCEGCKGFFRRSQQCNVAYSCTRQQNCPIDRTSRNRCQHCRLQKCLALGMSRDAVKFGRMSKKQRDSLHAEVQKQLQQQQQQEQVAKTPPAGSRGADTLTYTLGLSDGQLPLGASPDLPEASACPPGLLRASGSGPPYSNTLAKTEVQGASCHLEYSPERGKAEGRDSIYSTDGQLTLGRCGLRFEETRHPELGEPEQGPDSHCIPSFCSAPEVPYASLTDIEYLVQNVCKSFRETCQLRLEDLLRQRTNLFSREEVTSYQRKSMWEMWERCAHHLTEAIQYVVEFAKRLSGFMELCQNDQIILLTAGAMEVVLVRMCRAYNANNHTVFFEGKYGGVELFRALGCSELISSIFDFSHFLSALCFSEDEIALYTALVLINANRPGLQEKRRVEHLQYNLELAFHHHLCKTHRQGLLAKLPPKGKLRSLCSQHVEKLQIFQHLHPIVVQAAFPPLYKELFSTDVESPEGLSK

Compound	activity change, negative = inhibition	Potency
Cc1c(C(=O)NC(C)C2CC3CCC2C3)cccc1[N+](=O)[O-] (configuration not stated)	-0.665%	
Cc1ccc(C)c(N2CCN(C(=O)CCCn3c(=O)c4cccn4c4cccnc43)CC2)c1	33%	
CC(CC(=O)N1CCN(c2ccccc2)CC1)S(=O)(=O)c1ccc2c(c1)NC(=O)CS2 (configuration not stated)	26.3%	
CCCc1nnc(NC(=O)c2cc(OC)cc(OC)c2)s1		11.2 µM (active)
CS(=O)(=O)N(CC(=O)N1CCN(Cc2ccccc2)CC1)c1ccc2c(c1)OCCO2	-13.4%	
CNC(=O)c1[nH]cnc1C(=O)N[C@@H](CC(C)C)C(=O)OCc1ccccc1		10 µM (active)
CCCCCOC(=O)NCCOC(=O)Nc1ccc(C(=O)OCC)cc1	30.1%	
CC(C)c1nc2ccc(C(=O)O)cc2[nH]1		8.91 µM (active)
CN(Cc1ccc(F)cc1Cl)S(=O)(=O)c1cccs1	13.6%	
Cc1ccsc1C(=O)N[C@@H](C)c1nnc2ccccn12	6.89%	
COc1ccccc1OCC(=O)Nc1c2c(nn1-c1ccc(F)cc1)CS(=O)(=O)C2	21.6%	
O=C(NCCc1ccc(Cl)cc1)C1CCCN1C(=O)NCc1ccccc1 (configuration not stated)	0.783%	
Cn1c(=O)n(C)c2cc(C(=O)Nc3ccc(Br)cc3)ccc21	-36.7%	
Cc1cc(=O)n2nc(N3CCC(C(=O)Nc4c(F)c(F)c(F)c(F)c4F)CC3)sc2n1	8.27%	
COc1ccc(-c2nc3ccccc3n2CCC(C)C)cc1OC		11.2 µM (active)
Cc1cc(N=Nc2ccc3ccccc3c2)ccc1O		11.2 µM (active)
COCCCC1CCN(C(=O)C2CCC(=O)N(C3CCCCCC3)C2)CC1 (configuration not stated)	1.67%	
COc1ccc2oc(=O)cc(-c3cc4ccccc4o3)c2c1	-21.6%	
N#CC1=C(N)C(C#N)(C#N)[C@H](c2ccsc2)[C@H]2COCC=C12		17.8 µM (active)
CC(C)c1cc(C(=O)N/N=C/C(Br)=C/c2ccccc2)n[nH]1	-8.97%	
O=C(c1cnn(-c2ccc(Cl)cc2)c1)c1ccccc1O	-38.1%	
Cc1cccc(NC(=O)CSCC(=O)Nc2nnc(C3CC3)s2)c1	-38.7%	
COc1ccc(C2/C(=C(/O)c3ccccc3)C(=O)C(=O)N2C)c(OC)c1 (configuration not stated)	-11.9%	
COc1ccc(NC(=O)Cn2ncn3c(cc4ccccc43)c2=O)c(OC)c1OC	5.63%	
Cc1ccc(Nc2ccccc2N)cc1		11.2 µM (active)
COc1ccc(C(=O)Nc2ccccc2C(=O)N2CCN(c3ccccc3)CC2)cc1	13%	

Compound	activity change, negative = inhibition	Potency
Cc1ccc(NC2=C(Cl)C(=O)OC2OC(=O)c2ccccc2C)cc1 (configuration not stated)	40.2%	
N#CNC1=NCN(CCc2ccccc2)CN1	-13.1%	
Cc1ccnc(NS(=O)(=O)c2ccc(NC(=O)c3ccc(S(=O)(=O)N4CCOCC4)cc3)cc2)n1	1.69%	
COc1cc(Cl)ccc1OCc1cc(C(=O)N2CC[C@@H]3CCCC[C@H]3C2)no1	11.1%	
COc1ccc(NC2CCCN(C(=O)c3ccncc3)C2)cc1 (configuration not stated)	-21%	
COc1ccc(Cc2nnc(N/N=C/c3ccccc3O)[nH]c2=O)cc1OC		3.98 µM (active)
O=C(Nc1cccnc1)c1cc(Cl)ccc1Cl	-7.73%	
CC(C)(C)Nc1c(N)c(=O)oc2ccccc12	13.4%	
Cc1nc(-c2ccc(Cl)cc2)sc1C(=O)CBr		5.01 µM (active)
CCOc1ccc(NC(=O)C(C)N2C(=O)c3ccccc3C2=O)cc1 (configuration not stated)	-2.48%	
CCOC(=O)C1CCN(C(=O)CN2C(=O)c3cccnc3Oc3ccc(C)cc32)CC1	-7.07%	
Cc1cc(Oc2ccccc2)nc(N2CCOCC2)n1	23.6%	
CC(=O)Nc1ccc(S(=O)(=O)N2CCC(C(=O)N[C@@H](Cc3ccccc3)C(=O)O)CC2)cc1	5.02%	
Cc1ccccc1NC(=O)CCNS(=O)(=O)c1ccc2[nH]c(=O)oc2c1	-15.3%	
C=CCOc1cccc(CNn2cn[nH]c2=S)c1		10 µM (active)
CC(Sc1nnc(COc2ccccc2)n1-c1ccccc1)C(=O)O (configuration not stated)	-6.73%	
COc1ccc(-c2cc(=O)c3c(O)cc(O[C@@H]4O[C@H](CO[C@@H]5O[C@@H](C)[C@H](O)[C@@H](O)[C@H]5O)[C@@H](O)[C@H](O)[C@H]4O)cc3o2)cc1O	1.9%	
Cc1cnc(CN(C)C(=O)C2CCC(=O)N(CCc3cccc(F)c3)C2)[nH]1 (configuration not stated)	-3.15%	
COc1ccc2c(c1)N(C)/C(=C1/SC(=S)N(NC(C)=O)C1=O)S2	4.75%	
COc1ccc(C(=O)N[C@H](C(=O)NCc2ccccc2)C(C)C)cc1	-13.3%	
COc1cccc(N(C(=O)CNC(=O)c2ccco2)C(C(=O)NC2CCCCC2)c2cccnc2)c1 (configuration not stated)	1.27%	
CCc1ccc(N2CC(C(=O)Nc3ccc(S(=O)(=O)Nc4nccs4)cc3)CC2=O)cc1 (configuration not stated)	4.98%	
Nc1nc(C23CC4CC(CC(C4)C2)C3)cs1	-0.833%	
O=C(C[n+]1cc(Br)cc2ccccc21)c1ccc(F)cc1	19%	
O=C1CCNCCN1[C@H](CO)Cc1ccccc1	-13.7%	
O=c1oc2ccccc2cc1-c1csc(Nc2ccc(O)cc2)n1	21.7%	
